According to a collection of fitness landscapes (doi:10.1016/j.celrep.2020.107928):
Whole data set: some 81,000 sequences, median “one-hybrid fitness for binding parS DNA” near -0.17, cut for the highest 2% near 0.51. For the sample, the highest values were picked, then their nearest neighbours and some sequences at random.

B1: Caulobacter ParB omega fusion; a variant is named by its letters at X, in order, B8GW30 (parent)
chain: MESVVVGEPGMSEGRRGLGRGLSALLGEVDAAPAQAPGEQLGGSREAPIEILQRNPDQPRRTFREEDLEDLSNSIREKGVLQPILVRPSPDTAGEYQIVAGERAWRAAQRAGLKTVPIMVRELDDLAVLEIGIIENVQRADLNVLEEALSYKVLMEKFERTQENIAQTIGKSXSHVANXMRLLXLPDEVQSYLVSGELTAXHARAIAAAADPVALAKQIIEGGLSVRETEALARKAPNLSAGKSKGGRPPRVKDTDTQALESDLSSVLGLDVSIDHRGSTGTLTITYATLEQLDDLCNRLTRGI

Variants of: B1
Assay: one-hybrid fitness for binding parS DNA (scaled: cognate 1, non-cognate 0); higher = stronger binding
Conditions: with parS DNA site
In short: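 Caulobacter ParB libraries with four specificity codons randomised were screened by bacterial one-hybrid selection in the E. coli USO strain, using a HIS3 reporter whose site lies 19 bp from the promoter. Selection ran for 48 hours at 37°C on M9 lacking histidine, with 0.1 mM IPTG and 5 mM 3-AT. Plasmids were Illumina-sequenced before and after selection, three replicate libraries were pooled, and variants with under 10 reads were dropped. Fitness is the log change in each variant's read ratio to wild type, rescaled against the cognate and non-cognate sites.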

Variant | one-hybrid fitness for binding parS DNA
NLVS | ≤ 0.2
RHVM | ≤ 0.2
RHKF | 0.255
RHKT | 0.745
RHKK | ≤ 0.2
RHVK | ≤ 0.2
RHVT | 0.637
TMRL | ≤ 0.2
CWHG | 0.244
MPLG | ≤ 0.2
YPFR | ≤ 0.2
RTVH | ≤ 0.2
RTKN | 0.441
RTKG | 0.872
RTVD | ≤ 0.2
RTVG | 0.979
RTKR | ≤ 0.2
KCHG | ≤ 0.2
GQFL | ≤ 0.2
PQKC | ≤ 0.2
NWQS | ≤ 0.2
RRAN | 0.583
RRFN | 0.314
RRFH | ≤ 0.2

Variant | one-hybrid fitness for binding parS DNA
RRAS | 0.652
RCAN | 0.477
RRAD | ≤ 0.2
RRFP | ≤ 0.2
RRAH | ≤ 0.2
RRFS | 0.743
MEPC | ≤ 0.2
GRGV | ≤ 0.2
MVCR | ≤ 0.2
PWNF | ≤ 0.2
ATEL | ≤ 0.2
REGS | ≤ 0.2
FMKF | ≤ 0.2
IDST | ≤ 0.2
HFES | ≤ 0.2
QITI | ≤ 0.2
LTWC | ≤ 0.2
ADCT | ≤ 0.2
ENNV | ≤ 0.2
DYSL | ≤ 0.2
RPCY | ≤ 0.2
RSCY | 0.47
RCCY | 0.526
RMCY | 0.509

Variant | one-hybrid fitness for binding parS DNA
WWVS | ≤ 0.2
TIHD | ≤ 0.2
VITG | ≤ 0.2
YPSN | ≤ 0.2
RLIG | 0.934
RLPH | ≤ 0.2
RLIK | ≤ 0.2
RLIY | 0.437
RLPP | ≤ 0.2
RLPG | 0.755
NLNR | ≤ 0.2
YYRR | ≤ 0.2
VLMH | ≤ 0.2
LVRM | ≤ 0.2
KHKS | ≤ 0.2
DGAP | ≤ 0.2
RWTT | 0.705
RWTY | 0.37
RWTF | ≤ 0.2
RWTH | ≤ 0.2
RWTC | 0.79
RWTG | 0.824
RWTR | ≤ 0.2
RWTN | 0.338

Variant | one-hybrid fitness for binding parS DNA
RWTP | ≤ 0.2
RWTD | ≤ 0.2
RWTQ | ≤ 0.2
RWTS | 0.956
SCKV | ≤ 0.2
RMTE | ≤ 0.2
EKPG | ≤ 0.2
PAYN | ≤ 0.2
HTMF | ≤ 0.2
AKDP | ≤ 0.2
FKSC | ≤ 0.2
TTMG | ≤ 0.2
PSRP | ≤ 0.2
QMFV | ≤ 0.2
YLKH | 0.358
HKTR | ≤ 0.2
KKHM | ≤ 0.2
RCHA | 0.626
RPHA | ≤ 0.2
RWHA | 0.378
RAHA | 0.613
RNHA | 0.438
RDHA | ≤ 0.2
NAHA | ≤ 0.2

Variant | one-hybrid fitness for binding parS DNA
RGHA | 0.238
RLHA | 0.592
RSHA | 0.592
DLHA | ≤ 0.2
LRPS | ≤ 0.2
RCFW | 0.256
MCTC | ≤ 0.2
CVPM | ≤ 0.2
SGES | ≤ 0.2
ADNQ | ≤ 0.2
SFPL | ≤ 0.2
TQVG | ≤ 0.2
TFSM | ≤ 0.2
PVIS | ≤ 0.2
RHHA | 0.526
NTHA | ≤ 0.2
DMHA | ≤ 0.2
RTHA | 0.61
DTHA | ≤ 0.2
AFHA | ≤ 0.2
RFHA | 0.53
PFHA | ≤ 0.2
RMHA | 0.603
VHWV | ≤ 0.2

Variant | one-hybrid fitness for binding parS DNA
CRAC | ≤ 0.2
QHLA | ≤ 0.2
DKPG | ≤ 0.2
IKTN | ≤ 0.2
AQFC | ≤ 0.2
TGAE | ≤ 0.2
RVAY | 0.464
RVFP | ≤ 0.2
RVAM | 0.329
RVFK | ≤ 0.2
RVFG | 0.993
RVAG | 0.999
GARV | ≤ 0.2
QRMF | ≤ 0.2
RYTA | 0.582
NRTA | ≤ 0.2
KQTA | ≤ 0.2
RQTA | 0.574
RRTA | 0.656
NTTA | ≤ 0.2
EYTA | ≤ 0.2
DTTA | ≤ 0.2
NYTA | ≤ 0.2
NQTA | ≤ 0.2

Variant | one-hybrid fitness for binding parS DNA
RTTA | 0.612
DRTA | ≤ 0.2
FTDF | ≤ 0.2
KGIS | ≤ 0.2
VCHR | ≤ 0.2
EKES | ≤ 0.2
KHQG | ≤ 0.2
LHTY | ≤ 0.2
DYTC | ≤ 0.2
APHT | ≤ 0.2
YEEE | ≤ 0.2
RHTA | 0.516
RSTA | 0.578
RKTA | 0.746
RGTA | 0.376
RMTA | 0.6
RDTA | ≤ 0.2
RETA | ≤ 0.2
RNTA | 0.473
NLQR | ≤ 0.2
HMPW | ≤ 0.2
LVSL | ≤ 0.2
QMTR | ≤ 0.2
KAGR | ≤ 0.2

Variant | one-hybrid fitness for binding parS DNA
GRLC | ≤ 0.2
QTFT | ≤ 0.2
ATQR | ≤ 0.2
IINN | ≤ 0.2
QNFC | ≤ 0.2
NVTA | ≤ 0.2
DFTA | ≤ 0.2
RCTA | 0.609
RWTA | 0.459
RVTA | 0.578
RPTA | ≤ 0.2
RFTA | 0.541
EFTA | ≤ 0.2
DITA | ≤ 0.2
AVTA | ≤ 0.2
EITA | ≤ 0.2
RITA | 0.55
GLTC | ≤ 0.2
TSQQ | ≤ 0.2
VYNA | ≤ 0.2
AYGG | ≤ 0.2
SRQV | ≤ 0.2
FRFR | ≤ 0.2
ACAI | ≤ 0.2

Variant | one-hybrid fitness for binding parS DNA
TPWT | ≤ 0.2
GHMG | ≤ 0.2
PGAS | ≤ 0.2
NLTA | ≤ 0.2
RLTA | 0.599
DATA | ≤ 0.2
RATA | 0.586
DLTA | ≤ 0.2
HHAP | ≤ 0.2
NDPH | ≤ 0.2
RCLD | ≤ 0.2
KLRG | ≤ 0.2
RIAQ | ≤ 0.2
RIFR | ≤ 0.2
RIAT | 0.885
RIAM | 0.367
RIFT | 0.834
RIFF | 0.297
QSSH | ≤ 0.2
PVNK | ≤ 0.2
RQVD | ≤ 0.2
RQKY | 0.581
RQVY | 0.375
RQVN | 0.316

Variant | one-hybrid fitness for binding parS DNA
RQVS | 0.937
RQYY | 0.494
RQKS | 0.864
RQKP | ≤ 0.2
RQKD | ≤ 0.2
TGHV | ≤ 0.2
GPHD | ≤ 0.2
RARG | 0.956
RANE | ≤ 0.2
RACY | 0.435
RARP | ≤ 0.2
RAYG | 1.01
RAYD | ≤ 0.2
RANG | 1
RACF | 0.228
RANQ | ≤ 0.2
RAYH | ≤ 0.2
RACG | 0.971
RARD | ≤ 0.2
PSYN | ≤ 0.2
WIKS | ≤ 0.2
SDEV | ≤ 0.2
WGFG | ≤ 0.2
PYGM | ≤ 0.2

Variant | one-hybrid fitness for binding parS DNA
CARA | ≤ 0.2
PAYT | ≤ 0.2
APAI | ≤ 0.2
YGRH | ≤ 0.2
RALG | 1.01
RAGP | ≤ 0.2
RAGG | 0.99
RALP | ≤ 0.2
RALD | ≤ 0.2
RAHP | 0.241
RASR | ≤ 0.2
RAHK | ≤ 0.2
RASF | 0.234
RAGH | 0.268
RAHG | 1.01
RASG | 1
ACSG | ≤ 0.2
LMLS | ≤ 0.2
QSHN | ≤ 0.2
TPPK | ≤ 0.2
GNDG | ≤ 0.2
GGIR | ≤ 0.2
HVTA | ≤ 0.2
LPSV | ≤ 0.2

Variant | one-hybrid fitness for binding parS DNA
VEFL | ≤ 0.2
RADD | ≤ 0.2
RAQG | 1
RADG | 0.908
RADN | 0.372
RAQY | 0.469
RAQK | ≤ 0.2
QSRC | ≤ 0.2
AVDS | ≤ 0.2
RKRM | 0.281
RKSH | ≤ 0.2
RKHM | 0.21
RKRC | 0.737
RKHC | 0.882
RKHQ | ≤ 0.2
RKRK | ≤ 0.2
RKLR | ≤ 0.2
RKLM | 0.272
RKLC | 0.921
RKSC | 0.812
RKSD | ≤ 0.2
DVNN | ≤ 0.2
VNYS | ≤ 0.2
PWEG | ≤ 0.2

Variant | one-hybrid fitness for binding parS DNA
NNLY | ≤ 0.2
VLIA | ≤ 0.2
VPYR | ≤ 0.2
LEDT | ≤ 0.2
PHLT | ≤ 0.2
MREY | ≤ 0.2
RKDC | 0.923
RKNC | 0.806
RKDR | ≤ 0.2
RKCH | ≤ 0.2
RKYQ | 0.213
RKND | ≤ 0.2
RKYR | ≤ 0.2
RKCD | ≤ 0.2
RKNP | ≤ 0.2
RKCC | 0.908
RKDF | ≤ 0.2
RKYC | 0.925
